Compounds without any hit were thinned out: in the full panel of roughly 79,000, 15% have a hit. Cut-off read from the data, not from the text of the source: active = growth inhibition above about 70%; inactive = the rest.
Key:
[1] = NCI Yeast Anticancer Drug Screen. Data for the rad50 strain (AID 155);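 note: 0% = growth of vehicle-only cultures of the same strain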; conditions: S. cerevisiae rad50 strain growth inhibition; at 50.0 µM; active compounds read high
Summary of the method: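 Genetically altered yeast (DNA repair pathway); compound treatment; growth inhibition vs vehicle ctrl.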

[2] = NCI Yeast Anticancer Drug Screen. Data for the mec2-1 strain (AID 157); conditions: S. cerevisiae mec2-1 strain, at 50.0 µM, active compounds read high
Summary of the method: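 Growth inhibition is read against vehicle-treated controls after compound exposure of the mec2-1 yeast strain, which is defective in DNA damage repair or cell cycle control.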

[3] = NCI Yeast Anticancer Drug Screen. Data for the sgs1 mgt1 strain (AID 161);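 note: 0% = growth of cultures given vehicle only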; conditions: S. cerevisiae sgs1 mgt1 strain, at 50.0 µM, active compounds read high
Summary of the method: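 Percent growth inhibition was derived by comparing compound-exposed mutant yeast with vehicle-exposed cultures. The strain carries alterations in DNA damage repair.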

[4] = NCI Yeast Anticancer Drug Screen. Data for the cln2 rad14 strain (AID 165);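 note: 0% = growth equal to vehicle treated cultures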; conditions: S. cerevisiae cln2 rad14 strain, at 50.0 µM, active compounds read high
Summary of the method: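 Growth inhibition, relative to vehicle-treated controls, is the read-out. The test organism is a yeast strain with defined genetic alterations, cln2 rad14.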

[5] = NCI Yeast Anticancer Drug Screen. Data for the bub3 strain (AID 167); conditions: S. cerevisiae bub3 mutant strain, at 50.0 µM, active compounds read high
Summary of the method: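 Yeast carrying a defined mutation is treated with each compound, and growth is compared with that of vehicle-exposed cells to give inhibition.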

[6] = NCI Yeast Anticancer Drug Screen. Data for the mlh1 rad18 strain (AID 175); conditions: S. cerevisiae mlh1 rad18 strain growth inhibition; at 50.0 µM; active compounds read high
Summary of the method: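 Cells of a genetically altered yeast strain, deficient in DNA damage repair, were treated with compound. Their growth was then compared with that of vehicle-treated cultures to give inhibition.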

Measured: growth inhibition

COC1CCC2CC3(CCC2(C)C1O)OCCO3 (configuration not stated)
inactive: [1] 1.25% | [2] 0.85% | [3] -1.45% | [4] -12.3% | [5] 26.1% | [6] -14.4%

O=c1cc(O)nc2cn[nH]n12
inactive: [1] 4.8% | [2] -22.4% | [3] 7.65% | [4] 13.4% | [5] -3.45% | [6] 1.6%

CCN(CC)C(=O)c1ccc(C)c(N=NN(C)C)c1
inactive: [1] -5.7% | [2] -36.2% | [3] -20.9% | [4] -0.15% | [5] -19.9% | [6] -8.75%

CCSc1n[nH]c(=S)c2nc[nH]c12
inactive: [1] 12.7% | [2] 2.6% | [3] 3.7% | [4] 6.3% | [5] 8.55% | [6] -6.25%

O=C(O)C(=O)Cc1ccccc1
inactive: [1] 11.2% | [2] -14.2% | [3] -4.85% | [4] 19.9% | [5] 0.85% | [6] 14.9%

CC1=CC(=O)/C(=C/n2c(=S)sc3ccccc32)C(=O)O1
inactive: [1] -27.4% | [2] 7.1% | [3] 27.9% | [4] 23% | [5] -29.9% | [6] 14.6%

COc1ccc2c(c1)OCc1c-2oc2ccccc2c1=O
inactive: [1] -24.8% | [2] -4.55% | [3] -10.9% | [4] -25.4% | [5] -3.95% | [6] -5.3%

NC(=O)C(Br)Cc1cccc(Cl)c1 (configuration not stated)
inactive: [1] 29.6% | [2] 11.2% | [3] 13.4% | [4] 2.05% | [5] 17.9% | [6] 14.4%

CCOC(=O)C(c1ccccc1)C(Cc1ccccc1)(c1ccccc1)c1ccccc1 (configuration not stated)
inactive: [1] 10.1% | [2] 9.2% | [3] 17.3% | [4] 19.6% | [5] -4.6% | [6] 10.7%

O=C1NCC2(CCN(Cc3ccccc3)CC2)N1c1ccccc1
inactive: [1] 7.6% | [2] 3.05% | [3] 2.4% | [4] 4.85% | [5] -13.1% | [6] 13.7%

CC1(O)CCC(C(C)(C)C)CC1 (configuration not stated)
inactive: [1] 22.6% | [2] 12.3% | [3] -1.2% | [4] 2.05% | [5] 2.95% | [6] 11.1%

CC(C)(C(=O)O)C(=O)O
inactive: [1] 6.9% | [2] 3.25% | [3] 0.6% | [4] 8.2% | [5] 21.4% | [6] 3.1%

CCSCC(N)C(=O)O (configuration not stated)
inactive: [1] -16.1% | [2] 2.5% | [3] 7.45% | [4] -7.25% | [5] 3.35% | [6] -9%

CC(C)(C)C1CCC(C(=O)O)CC1 (configuration not stated)
inactive: [1] 24.4% | [2] -3.05% | [3] 19.8% | [4] 10.6% | [5] 5.6% | [6] 24.9%

CC1OC1P(=O)(O)O (configuration not stated)
inactive: [1] 16.6% | [2] -5.9% | [3] -4.55% | [4] 1.7% | [5] -3.3% | [6] -6.55%

Cc1nc2cc(Nc3ccccc3C(=O)O)ccc2s1
inactive: [1] -43.3% | [2] -36.6% | [3] -50.6% | [4] -0.7% | [5] -22.2% | [6] -25.9%

C=CCn1c(SCc2ccccc2)nccc1=O
inactive: [1] 25.1% | [2] -10.8% | [3] 16.9% | [4] -33% | [5] 7.15% | [6] 8.9%

CCN(CC)Cc1cc(NC(C)=O)ccc1O
inactive: [1] -5.1% | [2] -13.7% | [3] -17.4% | [4] 11.1% | [5] -4.95% | [6] 2.3%

NC(=S)N/N=C1\CCCC1C(O)(C(F)(F)Cl)C(F)(F)Cl (configuration not stated)
inactive: [1] 65.3% | [2] 17.6% | [3] 56.1% | [4] 35% | [5] 29.9% | [6] 62.5%

O=c1nc(NC(c2ccccc2)(c2ccccc2)c2ccccc2)ccn1CCCl
inactive: [1] -5.35% | [2] 4.55% | [3] -1.5% | [4] -23.9% | [5] -20.9% | [6] -9.7%

Cc1onc2c1c(=O)n(C)c(=O)n2C
inactive: [1] -6.25% | [2] -1.95% | [3] -3.55% | [4] -20.1% | [5] -7.45% | [6] -2.25%

CCC1=C(C)C(=O)OC1n1ccc(=O)[nH]c1=O (configuration not stated)
inactive: [1] -11.6% | [2] -2.75% | [3] 2.8% | [4] -37% | [5] -5% | [6] -3.5%

CCCCC1(CCS)C(=O)NC(=Nc2ccccc2)NC1=O (configuration not stated)
inactive: [1] -0.95% | [2] -3.95% | [3] 11.8% | [4] -37.3% | [5] 22.7% | [6] -11.8%

COC(=O)c1nc(SC)[nH]c1CC(N)=O
inactive: [1] 43.5% | [2] 22.4% | [3] 20.5% | [4] -22.8% | [5] 32.7% | [6] -15.2%

COc1cc(/C=C\C(=O)c2cccc([N+](=O)[O-])c2)cc(OC)c1OC
inactive: [1] 20.4% | [2] 30.1% | [3] 13.9% | [4] 12.5% | [5] 29.1% | [6] 20.7%

O=C1CNC(=O)N1c1ccccc1
inactive: [1] 7.35% | [2] 5.75% | [3] 4.4% | [4] -9.2% | [5] 5.65% | [6] 3.8%

NC1C(=O)Nc2ccccc21 (configuration not stated)
inactive: [1] 1.85% | [2] 5.95% | [3] -5.75% | [4] -1.05% | [5] 8.35% | [6] 4.95%

CC(=O)N(C(C)=O)c1cc2c3c(c1)CCCN3CCC2
inactive: [1] 2.2% | [2] -40.8% | [3] -22.1% | [4] -36.8% | [5] -16.1% | [6] -1.6%

COc1cc(OC)cc(OCc2nc3cc(C(F)(F)F)ccc3nc2-c2ccccc2)c1
inactive: [1] -17.8% | [2] -3.5% | [3] 5.9% | [4] -6.2% | [5] -0.95% | [6] -53.8%

COC1(OC)C2(Cl)CCC1(Cl)C(OC(C)=O)C2 (configuration not stated)
inactive: [1] -21.4% | [2] -5% | [3] 4.65% | [4] 26.8% | [5] -8% | [6] -10.7%

O=C(/C=C\c1ccccc1)OCC(=O)c1ccc(-c2ccccc2)cc1
inactive: [1] -20.1% | [2] -2.3% | [3] 1.9% | [4] -34.3% | [5] 1.1% | [6] 4.4%

CC1(C)OCN(c2ccc(Cl)cc2)Cn2c1nc1ccccc12
inactive: [1] -6.65% | [2] 8.2% | [3] -22.8% | [4] 2.5% | [5] -25.9% | [6] -9.25%

c1ccc2c3c(ccc2c1)CCCC3
inactive: [1] 7.5% | [2] -2.15% | [3] 2.9% | [4] -8% | [5] 15.9% | [6] 0.7%

Cc1ccc(S(=O)(=O)NC2(C=O)CCCC3CCCCC32)cc1 (configuration not stated)
inactive: [1] 33% | [2] 6% | [3] -5.45% | [4] -9.15% | [5] 0% | [6] 20.6%

COc1cccc(N2C(=O)C3c4[nH]c5ccccc5c4C4CCCC4C3C2=O)c1 (configuration not stated)
inactive: [1] -36.5% | [2] -47.4% | [3] -20.8% | [4] -8.15% | [5] -50% | [6] -22.4%

Cc1ccccc1NP1(Nc2ccccc2C)=NP(Nc2ccccc2C)(Nc2ccccc2C)=NP(Nc2ccccc2C)(Nc2ccccc2C)=NP(Nc2ccccc2C)(Nc2ccccc2C)=N1
inactive: [1] 0.8% | [2] -0.9% | [3] 23.6% | [4] -5.3% | [5] -6.95% | [6] -9.7%

Nc1ccnc(Cl)n1
inactive: [1] -2.45% | [2] -6.05% | [3] -13.2% | [4] 0.4% | [5] 0.4% | [6] -0.95%

Cc1ccc(S(=O)(=O)C(C#N)CCC(=O)c2ccc(Cl)cc2)cc1 (configuration not stated)
inactive: [1] 6.25% | [2] 3.55% | [3] 6.75% | [4] 9.45% | [5] 10.2% | [6] 17.6%

Clc1ccc(C2ON=C(c3ccccc3)N2C23CC4CC(CC(C4)C2)C3)c(Cl)c1 (configuration not stated)
inactive: [1] -18.9% | [2] -26.4% | [3] -12.4% | [4] -48.6% | [5] -21.4% | [6] -21.5%

Clc1ccc(Nc2ncnc3oc(-c4ccccc4)c(-c4ccccc4)c23)cc1
inactive: [1] 6.7% | [2] 13% | [3] 1.3% | [4] -5.05% | [5] -4.1% | [6] 4.65%

COc1cccc(C2c3cc4c(cc3OC(NNC(N)=O)C2C)OCO4)c1O (configuration not stated)
inactive: [1] -12.8% | [2] -8.6% | [3] 2.55% | [4] 9.9% | [5] -2.75% | [6] -7.35%

CN(C)CCNC(=O)c1ccc(NC(=O)c2nc([N+](=O)[O-])cn2C)cc1
inactive: [1] -14.2% | [2] 10.6% | [3] 4.9% | [4] -22.6% | [5] -8.5% | [6] -31.6%
